The whole screen tested about 410,000 compounds, of which about 480 (0.12%) were called active. Cut-off read from the data, not from the text of the source: active = activation above about 50%; inconclusive = mostly about 30% to 49%; inactive = weaker than that. Shown is part of a subset that was picked to be rich in actives.
The compounds below were run against Mucolipin-1 (Homo sapiens) (UniProt Q9GZU1) (assay: qHTS for Agonists of the Human Mucolipin Transient Receptor Potential 1 (TRPML1)). Conditions: TRPML1-expressing cells, Ca2+ dye fluorescence, FDSS; hits give high values.
Chain of Mucolipin-1 (Homo sapiens) (Q9GZU1 whole entry, looked up, the tested form may be a part): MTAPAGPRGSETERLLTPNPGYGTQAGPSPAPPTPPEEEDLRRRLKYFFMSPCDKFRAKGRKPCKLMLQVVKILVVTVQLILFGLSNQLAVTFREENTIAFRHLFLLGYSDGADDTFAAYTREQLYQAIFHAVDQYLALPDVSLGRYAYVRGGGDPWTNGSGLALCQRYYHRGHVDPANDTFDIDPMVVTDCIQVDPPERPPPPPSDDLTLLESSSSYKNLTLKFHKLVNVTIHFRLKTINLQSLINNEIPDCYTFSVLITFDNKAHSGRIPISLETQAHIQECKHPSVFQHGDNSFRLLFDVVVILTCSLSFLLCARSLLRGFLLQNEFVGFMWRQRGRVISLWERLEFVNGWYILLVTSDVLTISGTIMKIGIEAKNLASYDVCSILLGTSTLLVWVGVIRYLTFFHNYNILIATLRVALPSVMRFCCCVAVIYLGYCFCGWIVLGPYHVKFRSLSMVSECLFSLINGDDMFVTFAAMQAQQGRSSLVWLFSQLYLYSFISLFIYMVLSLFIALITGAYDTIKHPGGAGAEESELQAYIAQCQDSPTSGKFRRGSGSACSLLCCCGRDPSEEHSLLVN
From the text: Mutations of human Mucolipin transient receptor potential 1 (TRPML1) cause type IV mucolipidosis (ML4), a devastating neurodegenerative disease in young children. […] Currently, there is no treatment for ML4. […] Under physiological conditions, TRPMLs regulate membrane trafficking by transducing information about PI(3,5)P2 levels into changes in juxtaorganellar Ca2+, thereby triggering membrane fusion/fission events in the late endocytic pathways (endolysosomal trafficking). In addition, TRPML1 mediates release of Fe2+ from late endosomes and lysosomes, which is essential for cellular iron metabolism. Thus, impaired ion (Ca2+ and Fe2+) homeostasis underlies lysosomal dysfunction and ML4 phenotypes. In ML4 cells, the problem is twofold. First, defective Ca2+-dependent membrane trafficking due to TRPML1-deficiency causes accumulation of lipids and other bio-materials in the lysosome. The second strike comes from the lysosomal iron overload (due to impairment of TRPML1's Fe2+ conductivity), which converts the accumulated materials into the nondegradable (resistant to lysosomal degradation) lipofuscin (also called aging pigment) in the lysosome. Lipofuscin accumulation dramatically compromises the functions of lysosomes.
Niemann-Pick type C (NPC) disease is another lysosome storage disease (LSD) with severe neurodegeneration during the childhood. Currently, there is no cure for NPC. […] Thus, TRPML1 is likely to be an essential regulator of lysosome ion homeostasis. We specifically hypothesize that stimulating TRPML1's Fe2+/Ca2+ channel activity in the lysosome using synthetic agonists can alleviate neurodegeneration associated with ML4 or NPC.
To this end, a high throughput screen was developed in a miniaturized format to screen against the Molecular Libraries Small Molecule Repository (MLSMR) to find small molecules that act either as inhibitors or agonist against the TRPML1 channel.
NIH Chemical Genomics Center [NCGC]
NIH Molecular Libraries Probe Centers Network [MLPCN]
Assay Submitter (PI): Haoxing Xu, University of Michigan Ann Arbor
TRPML1-DL cells are dissociated from flasks, counted and, brought up to a density of 500,000 cells per mL of media containing a 1X Tet inducer. Using a Multidrop Combi, 3uL of this cell solution is dispensed to each well of a 1536 TC treated, black, clear bottom hi base plate for a final cell density of 1,500 cells per well. The assay plates are incubated overnight (approximately 16 hours) at 37 degrees C and 5% CO2. Using a Multidrop Combi, 2uL of ABD Ca8 no wash dye plus quencher is added to each well. The assay plates incubate at room temperature in the dark for 45-90 minutes. The assay plate is read on the FDSS using the following protocol: 10 second baseline read, 23nL of compounds and controls are added using 1536 pintool, agonist read for 110 seconds, 1 uL EC80 addition (4uM final 54-4 diluted in media), antagonist read for 110 seconds.
Note: 0% is about no effect.

activation, inactive:
Brc1cccc[n+]1Cc1cccc(C[n+]2ccccc2Br)c1 0.0634%
CN(C)c1ccc(/C=C/c2sc3ccccc3[n+]2CCCCBr)cc1 6.96%
COc1ccc(C(=O)Nc2nonc2-c2ccc(OC)c(OC)c2)cc1Cl 2.17%
OCC(O)C(O)C(O)C(O)C=Nc1ccc(/C=C/c2ccnc3ccccc23)cc1 (centres undefined) 6.02%
COc1ccc(-c2nc(=N)sn2-c2ccccc2)cc1 12.5%
COCCn1c(N)c(NCc2ccccc2)c(=O)[nH]c1=O 1.47%
CCOC1=C2[C@@H](CN(S(=O)(=O)c3ccc(C)cc3)[C@H]2c2ccccc2F)[C@H]2C(=O)N(Cc3ccccc3)C(=O)[C@H]2C1 1.29%
O=C(Nc1ccccc1C(F)(F)F)c1nc(S(=O)(=O)Cc2ccccc2F)ncc1Cl 0.0634%
O=C(c1cnn2c1NC(=C1CC1)C=C2C(F)F)N1CCc2ccccc2C1 -0.995%
CC(C)(C)C1CCC(NC(=O)c2cnn3c2NC(=C2CC2)C=C3C(F)F)CC1 (centres undefined) -1.12%
CCc1ccc(CNCc2c(C(=O)O)n(Cc3ccc(F)cc3Cl)c3cc(OC)ccc23)cc1 0.807%
O=C(O)C1=C/C(=C/C=[N+]2c3cc(O)c(O[C@H]4OC(CO)[C@@H](O)[C@@H](O)[C@@H]4O)cc3C[C@@H]2C(=O)[O-])C[C@H](C(=O)O)N1 (some centres undefined) -0.0321%
CCOC(=O)c1c(C)oc2ccc(N(C(=O)c3ccncc3)S(=O)(=O)c3ccc(CC)cc3)cc12 0.815%
CCOC(=O)c1c(NC(=O)c2ccc(S(=O)(=O)N3CCCC(C)C3)cc2)sc2c1CCN(C(C)C)C2 (centres undefined) 0.257%
COc1cc(OC)c(OC)cc1/C=C1\C=Cc2ccccc21 -0.666%
COc1ccc(Cn2c(=O)n(-c3ccccc3C)c(=O)c3c4c(sc32)CN(C(C)=O)CC4)cc1 -0.696%
O=C(c1ccc2c(c1)N(Cc1ccccc1)C(=O)c1ccccc1S2(=O)=O)N1CCC(Cc2ccccc2)CC1 0.0562%
CN1CCN(/[N+]([O-])=N/Oc2ccc([N+](=O)[O-])cc2[N+](=O)[O-])CC1 1.19%
Nc1ncnc2nnsc12 0.38%
Cc1cccc(-n2ncc(C(=O)N3CCC(C)CC3)c2C2CCN(C(=O)OC(C)(C)C)CC2)c1 0.455%
COc1ccc(C(=O)c2oc3ccccc3c2NC(=O)COc2cccc(C)c2)cc1 -0.131%
CC1(C)C=Cc2c(ccc(C(=O)/C=C/c3ccccc3)c2O)O1 19.2%
N#Cc1ccc[n+](CC(=O)c2ccc(O)c(O)c2)c1 6.5%
S=c1[nH]c(=S)c2n[nH]nc2[nH]1 0%
CCOC(=O)c1c(NC(=O)COc2cc(C)ccc2C(C)C)sc(C)c1C 1.35%
O=[N+]([O-])c1ccc(/C=C/c2ccc3cccnc3c2)cc1 -0.507%
COc1ccc(/C=C/c2ccnc3ccccc23)cc1OC -0.507%
OC(CBr)CN1CCCCC1 (centres undefined) -0.38%
Cc1cc[n+](C2CCCCC2)cc1 3.69%
Cc1nn(CC(=O)O)c(=O)c2cc3cc(F)ccc3n12 -0.613%
COc1ccc(/C=C/c2ccccn2)cc1OC -0.792%
Cc1ccc2nc(CNC(=O)c3ccccc3)[nH]c2c1 2.07%
Cc1cc(=O)n(CC(=O)Nc2cccc([N+](=O)[O-])c2)c(-n2nc(C)cc2C)n1 1.21%
CC(C)c1ccc(NC(=O)Cn2nnc(C(=O)NCCc3ccccc3)c2N)cc1 1.91%
Cc1cc(C)cc(NC(=O)N(C)Cc2ccccc2)c1 0.932%
COc1cc2[nH]c(C)c(CCN3CCN(c4ccccc4)CC3)c2cc1OC -0.545%
CCC(C)N(c1ccc(/C=C/c2ccnc3ccccc23)cc1)C(C)CC (centres undefined) 18.2%
CCCc1cc(=O)n2[nH]c(NCc3ccc(CC)cc3)nc2n1 -0.211%
CCCCOc1ccc(C(=O)NO)cc1 -0.809%
C/C(=N\NC(N)=S)c1ccncc1 0%
O=C1O/C(=C\c2ccc(O)cc2)C(O)=C1c1ccc(O)cc1 -0.353%
CCC(=O)N(Cc1ccccc1)c1ccccn1 -0.645%
Cc1cccc(NC(=O)COC(=O)c2ccccc2OCc2cccc(Br)c2)c1 -0.0809%
CCN(CC)CCCC(C)Nc1ccnc2cc(Cl)ccc12 (centres undefined) 0.571%
CCOC(=O)N1CCC(NC(=O)c2cnn(-c3cccc(C)c3)c2C2CCN(C(=O)OC(C)(C)C)CC2)CC1 0.0606%
CCOC(=O)CNC(=O)c1cc2c(=O)n3cccc(C)c3nc2s1 0.461%
COc1cc(OC)c(/C=C/c2ccnc3ccccc23)c(OC)c1 -0.602%
COC(=O)C1=C(C(=O)OC)[C@@H]2N(Cc3ccccc3)c3ccccc3[C@@]23C[C@@H](C(=O)OC)N(S(=O)(=O)c2ccc(C(F)(F)F)cc2)C3=N1 -0.417%
CC(C)OCCCn1c(SCC(=O)c2ccccc2)nc2c(sc3ccccc32)c1=O 0.121%
COc1ccc(Cl)cc1NC(=O)c1sc2nc3c(cc2c1N)CN(C)CC3 1.12%
O=C(Nc1ccc(Cl)cc1)c1cnn2c1NC(=C1CC1)C=C2C(F)F -0.513%
Cc1[nH]c2ccccc2c1C(=O)C(=O)N(C)c1ccccc1 -0.513%
O=C(COc1ccccc1C(=O)Nc1ccccc1)Nc1cccc(F)c1 -0.0642%

activation, active:
NC(=O)c1ccc(NC(=O)COC(=O)c2c3c(nc4ccccc24)/C(=C\c2ccc4c(c2)OCO4)CCC3)cc1 96%
CCN(CC)CCCC(C)n1c2nc(=O)[nH]c(=O)c-2nc2cc(Cl)ccc21 (centres undefined) 82.9%
Cc1cccc(N2CCN(C(c3ccccc3)c3nnnn3CC3CCCO3)CC2)c1C (centres undefined) 83.5%
CN(C)c1ccc(/C=C2\NC(=S)N(Cc3ccccc3)C2=O)cc1 66.5%
Cc1cc2nc3c(=O)n(Cc4ccccc4)c(=O)[nH]c3nc2cc1N 94.8%
COc1cccc(C(=O)c2sc3nc(-c4ccccc4)cc(C(F)(F)F)c3c2N)c1 98.2%

Reference: PubChem BioAssay AID624414 (National Center for Advancing Translational Sciences (NCATS), 2012)
